Sampled rows, rich in hits. Any-hit rate of the full collection: about 1.5%.
IL-2 act: qHTS of IL-2 Activators. AID 652025, 2013. 360,000 compounds, 0.065% hits. activation, % (series mostly up to about 46 µM). IL-2 activation reporter assay, cell-based qHTS; stimulated with anti-CD3/CD4/CD28 beads; in transgenic mouse T cells; in the data active = activation above about 50%; inconclusive = mostly about 30% to 49%; also: 0% is about no effect
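Readout: EGFP and DsRed signals by fluorescent plate cytometry. Unstimulated transgenic mouse T cells received compound 60 min before antibody-bead stimulation, then incubated 18 h at 37 degrees C.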
Nrf2 activator: qHTS of Nrf2 Activators; AID 624171, 2012; Potency, µM (top dose mostly 46.1 µM), for inactives: at the top dose activation, actives largely listed as activators; AREc32 ARE-luciferase reporter (MCF7-derived line), luminescence, 24 h; 410,000 compounds, 0.31% hits; also: potency is read from the fitted curve at half-maximal effect; % of control where 0% means no effect; nearly all actives have a fitted effect of over 65% in size
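Luciferase luminescence (Steady-Glo, 30 min at room temperature) served as the read-out of ARE activation in AREc32 cells treated with compounds for 24 hr at 37 deg C.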
ALOX12 inh: Primary qHTS assay for inhibitors of human arachidonate 12S-lipoxygenase (ALOX12): Round 2; purified 12hLO, xylenol orange hydroperoxide absorbance; Potency, µM (highest dose often 108 µM), for inactives: at the top dose activity change, negative = inhibition, most hits filed as inhibitors; AID 1671190, 2021; Polyunsaturated fatty acid lipoxygenase ALOX12 (Homo sapiens), P18054; 580,000 compounds, 1.1% hits; also: potency is read from the fitted curve at half-maximal effect; % is scaled to controls: 0 for no effect and ±100 for the full control effect
Target sequence (P18054 whole entry, looked up): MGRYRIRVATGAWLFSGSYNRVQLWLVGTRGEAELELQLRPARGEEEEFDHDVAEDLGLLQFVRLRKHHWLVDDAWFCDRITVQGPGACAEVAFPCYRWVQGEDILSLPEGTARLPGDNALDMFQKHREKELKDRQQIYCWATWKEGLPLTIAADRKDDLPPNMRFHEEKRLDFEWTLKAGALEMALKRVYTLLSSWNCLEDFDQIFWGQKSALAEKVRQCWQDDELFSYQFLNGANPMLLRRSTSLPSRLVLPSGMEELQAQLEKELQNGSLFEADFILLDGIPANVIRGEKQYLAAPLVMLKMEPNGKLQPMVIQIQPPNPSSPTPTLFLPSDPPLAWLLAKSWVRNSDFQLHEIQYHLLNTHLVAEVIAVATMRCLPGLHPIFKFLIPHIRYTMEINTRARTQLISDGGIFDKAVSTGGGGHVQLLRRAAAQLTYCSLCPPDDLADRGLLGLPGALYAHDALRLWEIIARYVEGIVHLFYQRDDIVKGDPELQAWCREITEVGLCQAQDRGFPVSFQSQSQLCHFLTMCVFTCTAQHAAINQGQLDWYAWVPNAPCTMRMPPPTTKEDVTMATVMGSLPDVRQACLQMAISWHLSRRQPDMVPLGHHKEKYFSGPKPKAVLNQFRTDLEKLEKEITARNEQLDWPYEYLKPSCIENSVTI
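Purified human 12hLO (150 nM final) in 25 mM Hepes, 0.01% Triton X-100, pH 7.0 was preincubated 15 min at room temperature with compound. Then 40 uM arachidonic acid was added, 30 min. Hydroperoxide was read by Fe-XO absorbance ratio 573/405 nm.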
uPA surface inh: qHTS for Inhibitors of Cell Surface uPA Generation. cell surface uPA generation assay, qHTS. Potency, µM (titrated, usually from 38.3 µM), without a hit: at the top dose activity change, negative = inhibition, usual class: inhibitors. 330,000 compounds, 0.31% hits. AID 540303, 2011; active = well fitted inhibition curve with a large enough effect; inconclusive = small, poorly fitted or top-dose-only effect; inactive = no such curve, though single readings can be large or run the other way; tested in mouse RAW 264.7 cells; also: potency is read from the fitted curve at half-maximal effect; % is scaled to controls: 0 for no effect and ±100 for the full control effect; nearly all actives have a fitted effect of over 55% in size
a7 integrin act: qHTS for Activators of Integrin-Mediated Alleviation for Muscular Dystrophy. alpha7betagal myoblasts, beta-gal FDG fluorescence, 48 h. Potency, µM (titrated, usually from 38.3 µM), without a hit: at the top dose activation, actives largely listed as activators. 350,000 compounds, 0.064% hits;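 also: potency is read from the fitted curve at half-maximal effect; 100% = response of the positive control SU9516; nearly all actives have a fitted effect of over 60% in size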
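alpha7betagal+/- myoblasts (passage 13, 250/well) treated 48 h at 37C with compounds at 1:260 dilution of DMSO stock. Lysed, then beta-galactosidase activity read as FDG fluorescence (ex 480/em 540) after 30 min, with pre-read for autofluorescence.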
An asterisk follows results filed as active; ! = not confirmed by another sample; [ ] = another dose, or the depositor's remark. Unless noted, calls follow the shape of the dose curve; as a rule, active = well fitted curve in the direction sought with a large enough effect; inconclusive = small, poorly fitted or top-dose-only effect, or another doubt; inactive = no such curve, though single readings can be large; an effect the other way counts as inactive or inconclusive.

`O=S(=O)(c1ccc(C(F)(F)F)cc1)N1CCCC(Cn2cnc3cccnc32)C1` (configuration not stated) gave ALOX12 inh 51%.
`CC(=O)c1c(C)[nH]c(C(=O)/C(C#N)=C\c2ccc(F)cc2)c1C` gave ALOX12 inh 35µM*.
C=CCn1c(N)c(C(=O)NCCC2=CCCCC2)sc1=S was read as IL-2 act -1, Nrf2 activator 5%, ALOX12 inh 18µM*, uPA surface inh -4% and a7 integrin act -7%.
O=C1Nc2ccccc2C12CCN(Cc1cccc3ccccc13)C2 (configuration not stated) was read as ALOX12 inh 7%[6.33 µM].
COC(=O)c1sccc1NC(=O)COc1ccccc1Cl was read as IL-2 act -2, Nrf2 activator 13µM*, ALOX12 inh -15%, uPA surface inh 2% and a7 integrin act -10%.
Screening Cn1c(=O)c2[nH]c(SCCN3CCOCC3)nc2n(C)c1=S returned IL-2 act -1, Nrf2 activator 0%, ALOX12 inh 32µM*, uPA surface inh 0% and a7 integrin act 11%.
`O=C(OCc1ccccc1)c1ccc(NCc2cc(O)ccc2O)cc1` gave IL-2 act -1, Nrf2 activator inconclusive, ALOX12 inh inconclusive, uPA surface inh -4% and a7 integrin act -54%.
Screening CN(C(=O)c1ccco1)c1nnc(-c2ccc(F)cc2)s1 returned IL-2 act -1, Nrf2 activator 7.1µM*, ALOX12 inh 15%, uPA surface inh 0% and a7 integrin act 30%.
Screening Cn1c(SCC(=O)Nc2ccc(Br)cc2)nc(O)cc1=O returned IL-2 act 0, Nrf2 activator 2%, ALOX12 inh inconclusive, uPA surface inh 1% and a7 integrin act 7%.
COC(=O)c1cc(COC(=O)c2cccnc2SC)oc1C was read as IL-2 act 9, Nrf2 activator -1%, ALOX12 inh 40µM*, uPA surface inh -7% and a7 integrin act 15%.
Screening CCOc1ccc(C(=O)N2CCC3(CC2)NC(=O)N(Cc2ccc(F)cc2)C3=O)cc1 returned ALOX12 inh -6%.
Screening N#C/C(=C\c1ccc(Cl)cc1Cl)c1nc(-c2cccc(Cl)c2)cs1 returned Nrf2 activator 0% and ALOX12 inh -11%.
c1ccc2c(c1)-c1nc3ccccc3cc1C2N1CCCCC1 (configuration not stated) was read as IL-2 act -3, Nrf2 activator 13%, ALOX12 inh inconclusive and a7 integrin act -11%.
For COc1ccc(N2CSC3=C(C#N)C(c4cccc(OC)c4OC)CC(=O)N3C2)cc1 (configuration not stated) the results were IL-2 act 1, Nrf2 activator 4%, ALOX12 inh 11µM*, uPA surface inh -24% and a7 integrin act -8%.
For CNC(=S)Nc1cc(OC)c(NC(=O)c2ccco2)cc1OC the results were IL-2 act 0, Nrf2 activator 5%, ALOX12 inh -10%, uPA surface inh 2% and a7 integrin act -11%.
Screening O=C(/C=C/c1cccc(O)c1)c1ccc(N2CCOCC2)cc1 returned IL-2 act -1, Nrf2 activator 14µM*, ALOX12 inh -12%, uPA surface inh 10µM* and a7 integrin act -58%.
For N/C(=N\OC(=O)/C=C/c1ccccc1Cl)c1cccnc1 the results were IL-2 act -2, Nrf2 activator 16µM*, ALOX12 inh inconclusive, uPA surface inh -1% and a7 integrin act 3%.
For Cc1ccc(CN2C[C@H]3CN(C(=O)c4cccnc4)CCN3C2=O)cc1 the results were ALOX12 inh 6%[176 µM].
O=c1oc(-c2ccccc2)nn1CC(O)COc1ccc(F)cc1 (configuration not stated) was read as ALOX12 inh -9%.
CCc1nc(-c2c3n(c(=O)n(CC(=O)Nc4ccccc4Cl)c2=O)CCCCC3)no1 was read as ALOX12 inh 40%.
Screening CC(C)C[C@@H](NC(=O)C1=C[C@@H](NS(=O)(=O)c2cccc(C(F)(F)F)c2)[C@@H](O)[C@H](O)C1)C(N)=O returned ALOX12 inh 40µM*.
`O=C(NC1CC1)c1cc(-c2ccc(O)cc2)nc2ccccc12` gave ALOX12 inh -17%.
O=C1/C(=C/c2ccc(Br)cc2)C(c2ccccc2)Oc2ccccc21 (configuration not stated) was read as ALOX12 inh 0%.
For O=C(O)C1=NOC2CN([S+](=O)([O-])c3ccccc3)CC12 (configuration not stated) the results were ALOX12 inh 9%[6.33 µM].
For CS(=O)(=O)N1CCC(NS(=O)(=O)c2ccccc2F)CC1 the results were ALOX12 inh 1%.
`CC(C)(C)S(=O)N1Cc2cc(C(=O)N3CCOCC3)nc(-c3cccc(Br)c3)c2[C@@H]1CCO` (some centres not stated) gave IL-2 act -1, Nrf2 activator 1% and ALOX12 inh 5µM*.
Cc1ccc(C(=O)Nc2nnc(-c3ccco3)o2)cc1C was read as IL-2 act 1, Nrf2 activator 10%, ALOX12 inh -2%, uPA surface inh -6% and a7 integrin act -35%.
`C=CC[n+]1c(-c2ccc(C)cc2)csc1Nc1ccc(NC(C)=O)cc1` gave IL-2 act 0, Nrf2 activator 2%, ALOX12 inh inconclusive, uPA surface inh 7.1µM* and a7 integrin act -7%.
`c1cnc(N2CCN(Cc3ccc4c(c3)OCO4)CC2)nc1` gave IL-2 act 0, Nrf2 activator 0%, ALOX12 inh 22µM*! and uPA surface inh 4%.
`Cc1nc2cc(NC(=O)COc3ccccc3Cc3ccccc3)ccc2o1` gave ALOX12 inh -13%.
For Oc1ccc2ccccc2c1SSc1c(O)ccc2ccccc12 the results were ALOX12 inh 1.7µM*.
COc1ccc(/C(O)=C2/C(=O)C(=O)N(Cc3ccco3)C2c2cccs2)cc1 (configuration not stated) was read as IL-2 act 0, Nrf2 activator 1%, ALOX12 inh 20µM*, uPA surface inh 0% and a7 integrin act 9%.
Screening O=C(Nc1nc2c(s1)CCCCC2)C1CC(=O)N(C2CC2)C1 (configuration not stated) returned ALOX12 inh 10%.
`O=c1c2cc(F)ccc2sn1-c1ccccc1Cl` gave IL-2 act -3, Nrf2 activator inconclusive, ALOX12 inh 0.45µM* and a7 integrin act 5%.
